Details in all cases: mRNA level, 48 h; actives raise or lower the signal
Read-out in test [1]: Hypoxia-inducible factor 1-alpha (Homo sapiens) (UniProt Q16665)
Briefly: LTEA_HepaRG_HIF1A: Life Technologies and Expression Analysis (LTEA) Assay for Hypoxia-inducible factor 1 (HIF1A) Trancription factor using HepaRG (AID 2283503).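 Note: HIF1A transcript by TaqMan qRT-PCR normalized to ACTB GAPDH and POLR2A.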 The procedure, abridged:
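HepaRG, 48 h exposure, 8-pt half-log series from 100 uM, 0.5% DMSO vehicle, duplicates. Readout: HIF1A transcript by qRT-PCR (Fluidigm array), housekeeping-normalised. Bidirectional curve fit vs DMSO baseline.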

Read-out in test [2]: 3-Hydroxy-3-Methylglutaryl-CoA Synthase 2 (HMGCS2), HMGCS2 (gene 3158)
Briefly: LTEA_HepaRG_HMGCS2: Life Technologies and Expression Analysis (LTEA) Assay for 3-Hydroxy-3-Methylglutaryl-CoA Synthase 2 (HMGCS2) using HepaRG (AID 2283504). An outline of the steps: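 Expression of HMGCS2 in human HepaRG liver cells is measured by qRT-PCR 48 h after dosing (highest 100 uM, half-log series, 0.5% DMSO). Values come from bidirectional concentration-response fitting with DMSO as baseline.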

Read-out in the next test: HGF (gene 3082)
Briefly: LTEA_HepaRG_HGF: Life Technologies and Expression Analysis (LTEA) Assay for Hepatocyte Growth Facto (HGF) using HepaRG (AID 2283505). The procedure, abridged: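 Gain or loss of HGF mRNA in human HepaRG liver cells after 48 h chemical exposure; eight concentrations up to 100 uM with 0.5% DMSO vehicle, quantified by TaqMan qRT-PCR.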

Read-out in test [3]: Insulin Like Growth Factor 1 (IGF1), IGF1 (gene 3479)
Briefly: LTEA_HepaRG_IGF1: Life Technologies and Expression Analysis (LTEA) Assay for Insulin Like Growth Factor 1 (IGF1) using HepaRG (AID 2283506). An outline of the steps: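 Using human HepaRG liver cells, IGF1 transcript induction or suppression is measured 48 h after dosing across eight concentrations capped at 100 uM. Values derive from bidirectional concentration-response fitting with DMSO as baseline.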

Read-out in test [4]: Intercellular Adhesion Molecule 1 (ICAM1), ICAM1 (gene 3383)
Briefly: LTEA_HepaRG_ICAM1: Life Technologies and Expression Analysis (LTEA) Assay for Intercellular Adhesion Molecule 1 (ICAM1) using HepaRG (AID 2283507). The procedure, abridged:
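Gain or loss of transcript in HepaRG hepatic cells is quantified by qRT-PCR after 48 h chemical exposure (up to 100 uM, half-log steps), with DMSO as baseline.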

Read-out in test [5]: Insulin-like growth factor-binding protein 1 (IGFBP1), IGFBP1 (gene 3484)
Briefly: LTEA_HepaRG_IGFBP1: Life Technologies and Expression Analysis (LTEA) Assay for Insulin-like growth factor-binding protein 1 (IGFBP1) using HepaRG (AID 2283508). An outline of the steps:
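mRNA induction or loss was quantified by qRT-PCR after 48 h chemical exposure of human HepaRG cells, with 0.5% DMSO as vehicle and baseline. Concentration-response over eight points up to 100 uM.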

Read-out in test [6]: Interleukin 6 (IL6), IL6 (gene 3569)
Briefly: LTEA_HepaRG_IL6: Life Technologies and Expression Analysis (LTEA) Assay for Interleukin 6 (IL6) using HepaRG (AID 2283509). The procedure, abridged:
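HepaRG, ~100,000 cells/well, 48 h pre-culture; serum-free induction medium; cmpd 8-pt half-log from 100 uM, 0.5% DMSO, duplicate, 48 h. Lysis in RLT, TaqMan qRT-PCR; gain or loss vs DMSO.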

Read-out in test [7]: Interleukin 6 Receptor (IL6R), IL6R (gene 3570)
Briefly: LTEA_HepaRG_IL6R: Life Technologies and Expression Analysis (LTEA) Assay for Interleukin 6 Receptor (IL6R) using HepaRG (AID 2283510).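 For AC50: differentiated human HepaRG liver cells in serum-free induction medium; TaqMan qRT-PCR signal normalized to ACTB GAPDH and POLR2A housekeeping genes.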 The procedure, abridged: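 Concentration-response in human liver HepaRG cells: eight concentrations from 100 uM downward by half-logs, 48 h exposure, 0.5% DMSO vehicle. IL6R mRNA change measured by qRT-PCR and fitted in both directions relative to vehicle.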

Read-out in test [8]: Potassium channel subfamily K member 1 (KCNK1), KCNK1 (gene 3775)
Briefly: LTEA_HepaRG_KCNK1: Life Technologies and Expression Analysis (LTEA) Assay for Potassium channel subfamily K member 1 (KCNK1) using HepaRG (AID 2283511). An outline of the steps:
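Gain or loss of KCNK1 mRNA is the read-out, quantified by qRT-PCR against three housekeeping genes after 48 h chemical treatment of human HepaRG liver cells. Concentrations ran from 100 uM downward in half-log steps, vehicle 0.5% DMSO.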

Active and inactive are the calls of the source. Rule for the calls: active = hit-call score of the fitted dose curve at least 0.9, where 1 is the maximum; inactive = score below 0.9.

Hypoxia-inducible factor 1-alpha (Homo sapiens), sequence (Q16665 whole entry, looked up): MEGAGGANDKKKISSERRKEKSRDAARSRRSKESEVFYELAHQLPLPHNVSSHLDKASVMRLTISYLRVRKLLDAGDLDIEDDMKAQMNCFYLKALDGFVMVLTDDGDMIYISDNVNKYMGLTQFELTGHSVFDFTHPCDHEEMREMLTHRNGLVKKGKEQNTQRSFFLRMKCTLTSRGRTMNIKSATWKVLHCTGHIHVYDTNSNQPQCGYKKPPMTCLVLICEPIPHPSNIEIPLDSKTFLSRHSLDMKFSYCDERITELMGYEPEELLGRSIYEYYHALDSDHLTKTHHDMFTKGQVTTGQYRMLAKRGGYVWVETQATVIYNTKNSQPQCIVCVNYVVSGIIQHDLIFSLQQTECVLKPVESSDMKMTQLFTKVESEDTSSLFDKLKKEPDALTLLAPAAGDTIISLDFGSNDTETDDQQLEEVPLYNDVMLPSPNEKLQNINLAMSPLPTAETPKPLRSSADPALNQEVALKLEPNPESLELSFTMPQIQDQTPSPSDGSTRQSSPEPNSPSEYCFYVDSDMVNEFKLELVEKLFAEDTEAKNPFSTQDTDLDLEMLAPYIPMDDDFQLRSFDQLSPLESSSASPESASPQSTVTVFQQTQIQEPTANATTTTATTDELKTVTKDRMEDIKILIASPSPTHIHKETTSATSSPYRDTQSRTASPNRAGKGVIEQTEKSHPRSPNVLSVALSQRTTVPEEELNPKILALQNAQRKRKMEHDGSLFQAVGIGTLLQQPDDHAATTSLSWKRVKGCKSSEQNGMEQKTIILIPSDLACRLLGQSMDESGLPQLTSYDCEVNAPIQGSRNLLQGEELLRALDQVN

In the case of `Cc1c(-c2cccnc2)c2ccccc2n1CCCCC(=O)O`, the result (in [1]; in [2]; with HGF (gene 3082); in test [3]; in test [4]; in test [5]) was inactive. Also, the result in test [6], in test [7] and in test [8] was inactive.

Regarding `CC[C@H](C)C(=O)O[C@H]1C[C@@H](C)C=C2C=C[C@H](C)[C@H](CC[C@@H]3C[C@@H](O)CC(=O)O3)[C@H]21`, the result (in [1]; in test [2]; with HGF (gene 3082); in test [3]; in [4]; in test [5]) was inactive. The compound was called inactive in test [6] and in [7].

With `CC(C)CCCCCCOC(=O)c1ccc(C(=O)OCCCCCCC(C)C)c(C(=O)OCCCCCCC(C)C)c1`, the result (in [1]; in test [2]; with HGF (gene 3082); in [3]; in [4]; in test [5]) was inactive. For the same compound, the compound was called inactive in [6], in test [7] and in test [8].

As to `CN(C)c1ccc(N=NS(=O)(=O)O)cc1`, the call (in test [1]; in [2]; with HGF (gene 3082); in test [4]; in [6]; in [8]) was inactive. In addition, the AC50 in test [3] was 26.2 µM (active); in [5] it was 75.3 µM (active); in test [7], 22.3 µM (active).

Regarding `C=CCCCCCCCCC(=O)O`, the outcome (in test [1]; in [2]; with HGF (gene 3082); in test [3]; in test [4]; in test [5]) was inactive. The result in test [6], in test [7] and in test [8] was inactive.

With `CCOC(=O)c1ccc(C2CCC(NC[C@H](O)COc3ccc(O)c(NS(C)(=O)=O)c3)CC2)cc1` (stereo partly specified), the compound was classed as inactive (in test [1]; in test [2]; with HGF (gene 3082); in [3]; in [4]; in test [5]). The call in [6], in test [7] and in [8] was inactive.

With `O=C(OC[C@H]1O[C@@H](OC(=O)c2cc(O)c(O)c(OC(=O)c3cc(O)c(O)c(O)c3)c2)[C@H](OC(=O)c2cc(O)c(O)c(OC(=O)c3cc(O)c(O)c(O)c3)c2)[C@@H](OC(=O)c2cc(O)c(O)c(OC(=O)c3cc(O)c(O)c(O)c3)c2)[C@@H]1OC(=O)c1cc(O)c(O)c(OC(=O)c2cc(O)c(O)c(O)c2)c1)c1cc(O)c(O)c(OC(=O)c2cc(O)c(O)c(O)c2)c1`, the compound was classed as inactive in [1], in test [3] and in [8]. In addition, the AC50 is 9.74 µM (active) in test [2]; 15.2 µM (active) with HGF (gene 3082); 6.76 µM (active) in [4]; 9.51 µM (active) in [5]; 10.5 µM (active) in test [6]; 15.2 µM (active) in [7].

On to `O=C(O)c1cccc(N(Cc2cccnc2)c2ccc(OC(F)F)c(OC(F)F)c2)c1`, for which the compound was called inactive (in test [1]; in [2]; in the test with HGF (gene 3082); in test [3]; in test [4]; in [5]). Further, the outcome in [6], in [7] and in test [8] was inactive.

With `CCOC(=O)CC(CC(=O)OCC)(OC(C)=O)C(=O)OCC`, the result (in test [1]; in test [2]; with HGF (gene 3082); in test [3]; in test [4]; in test [5]) was inactive. Moreover, the outcome in [6], in test [7] and in test [8] was inactive.

For `COCCOCCOCCOC`, the outcome (in test [1]; in [2]; with HGF (gene 3082); in test [3]; in test [4]; in test [5]) was inactive. In addition, the compound was called inactive in test [6], in test [7] and in test [8].

Take `CC1=CC(=O)CC(C)(C)C1`: the compound was called inactive (in [1]; in [2]; in the test with HGF (gene 3082); in [3]; in test [4]; in [5]). For the same compound, the compound was called inactive in test [6], in test [7] and in test [8].

For the compound `CCNc1ccccc1`, the result (in test [1]; in test [2]; in the test with HGF (gene 3082); in test [3]; in [4]; in test [5]) was inactive. Besides, the compound was classed as inactive in test [6], in test [7] and in test [8].

Consider `CC(=O)OC[C@H]1O[C@@](COC(C)=O)(O[C@H]2O[C@H](COC(C)=O)[C@@H](OC(C)=O)[C@H](OC(C)=O)[C@H]2OC(C)=O)[C@@H](OC(C)=O)[C@@H]1OC(C)=O`, for which the compound was classed as inactive (in [1]; in test [2]; with HGF (gene 3082); in test [3]; in test [4]; in test [5]). The call in test [6], in test [7] and in [8] was inactive.

For `CCOC(=O)COc1ccc2c(c1)CC(NCC(O)c1cccc(Cl)c1)CC2` (stereo unspecified), the compound was called inactive (in test [1]; in test [2]; in the test with HGF (gene 3082); in test [3]; in [4]; in [5]). For the same compound, the result in test [6], in test [7] and in test [8] was inactive.

`Clc1nc(Cl)c(Cl)c(Cl)c1Cl`: the result (in test [1]; in test [2]; in the test with HGF (gene 3082); in test [3]; in [4]; in test [5]) was inactive. Also, the compound was called inactive in [6], in test [7] and in [8].

In the case of `CCCCC(CC)COC(=O)c1ccc(C(=O)OCC(CC)CCCC)cc1` (stereo unspecified), the call (in [1]; in test [2]; with HGF (gene 3082); in test [3]; in [4]; in test [5]) was inactive. In addition, the outcome in test [6], in test [7] and in test [8] was inactive.

Regarding `Cn1c(=O)c2c(ncn2C)n(C)c1=O`, the result (in [1]; in [2]; with HGF (gene 3082); in test [3]; in test [4]; in test [5]) was inactive. Moreover, the call in [6], in test [7] and in test [8] was inactive.

Take `O=C(O)c1cccc(Oc2ccccc2)c1`: the compound was called inactive (in [1]; in [2]; with HGF (gene 3082); in test [3]; in test [4]; in [5]). Further, the outcome in [6], in test [7] and in [8] was inactive.

Regarding `C1N2CN3CN1CN(C2)C3`, the compound was classed as inactive (in [1]; in [2]; with HGF (gene 3082); in test [3]; in test [4]; in test [5]). Moreover, the call in test [6], in test [7] and in test [8] was inactive.

Turning to `COc1ccc2sc(C(=O)Nc3nnn[nH]3)c(OC(C)C)c2c1`, the AC50 is 72 µM (active) in test [1], 86.5 µM (active) in test [2], 23.6 µM (active) in test [5] and 28.1 µM (active) in test [8]. Moreover, the outcome (with HGF (gene 3082); in test [3]; in [4]; in [6]; in [7]) was inactive.

On to `CNCc1ccc(NC(=O)c2c[nH]c3c2C(=O)CCC3)cc1`, for which the compound was classed as inactive (in test [1]; in test [2]; in the test with HGF (gene 3082); in [3]; in [4]; in [5]). Further, the compound was classed as inactive in test [6], in [7] and in test [8].

As to `On1ccccc1=S`, the outcome (in [1]; in [2]; with HGF (gene 3082); in [3]; in [4]; in test [5]) was inactive. Besides, the outcome in test [6], in test [7] and in [8] was inactive.

In the case of `O=P(OC(CCl)CCl)(OC(CCl)CCl)OC(CCl)CCl`, the compound was called inactive (in test [1]; with HGF (gene 3082); in test [7]; in test [8]). In addition, the AC50 in test [2] was 72.8 µM (active); in test [3], 50 µM (active); in test [4], 84.1 µM (active); in test [5], 62.7 µM (active); in test [6] it was 79.6 µM (active).

For the origin of these results see PubChem BioAssay (EPA / NIEHS).
